Screening data deposited in PubChem BioAssay by National Center for Advancing Translational Sciences (NCATS).
HT1080 IDH1KD tx = kills HT-1080 cells with IDH1 knockdown. HT-1080 IDH1 knockdown viability, ATP luminescence, 48 h. Potency, µM (highest dose often 46.1 µM), inactives show at the top dose activity, negative = toxicity, usual class: cytotoxic. hit rate 2% among 360,000. AID 686971;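 further: 0% = DMSO wells and -100% = cell-free medium wells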
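IDH1KD HT-1080 cells, 750/well, RPMI + 5% FBS; compound pinned after 2 h settling; 48 h, 37 °C; CellTiter-Glo luminescence; % activity normalised to DMSO and no-cell wells; curves fitted, classed by r2 and efficacy.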
TDP1 cell CPT = DT40-hTDP1 cell growth loss with CPT | chicken DT40 Tdp1-/-;hTDP1 cells + 20 nM CPT, ATP luminescence, 48 h | Potency, µM (highest dose often 46.2 µM), for inactives: at the highest dose activity change, negative = growth inhibition, most hits filed as inhibitors | hit rate 12% among 420,000; further: on the % scale 0 is the no-effect control and ±100 the full control effect; nearly all actives have a fitted effect of over 55% in size
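Chicken DT40 Tdp1-/- cells complemented with human TDP1, 400 cells/well, exposed to compounds plus 20 nM camptothecin for at least 48 h at 37 C; viability read as ATP content by CellTiter-Glo luminescence.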
HT1080-NT tox = kills 2HG-producing HT-1080-NT fibrosarcoma cells | HT-1080-NT fibrosarcoma viability, CellTiter-Glo ATP luminescence, 48 h | Potency, µM (titrated, usually from 46.1 µM), for inactives: at the top dose activity, negative = less viability, actives largely listed as cytotoxic | hit rate 1.6% among 360,000 | AID 686970;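 further: NT is the 2HG producing partner of a matched IDH1 knockdown line; 0% = DMSO-treated cells and -100% = media-only wells without cells; nearly all actives have a fitted effect of over 55% in size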
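Viability of the 2HG-overproducing fibrosarcoma line after 48 hours of compound exposure at 37 degrees C was determined by luminescence with CellTiter-Glo, and concentration-effect curves were then fitted and categorized.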
TDP1 cell noCPT = qHTS for Inhibitors of human tyrosyl-DNA phosphodiesterase 1 (TDP1): qHTS in cells in absence of CPT | Potency, µM (doses to about 46.2 µM), inactives show at the top dose activity change, negative = growth inhibition, actives largely listed as inhibitors | hit rate 15% among 420,000 | DT40 Tdp1-/- hTDP1 cells, no CPT, ATP luminescence, 48 h; further: on the % scale 0 is the no-effect control and ±100 the full control effect; nearly all actives have a fitted effect of over 55% in size
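Growth kinetics read by CellTiter-Glo luminescence after ≥48 hr at 37 °C. Cells: DT40 Tdp1-/- stably carrying human TDP1, 400 per well, compound exposure in the absence of CPT (DMSO vehicle).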
TGFb SMAD3 inh = inhibitors of TGF-b signaling; HepG2 CAGA-GFP TGF-b/SMAD3 reporter, GFP fluorescence, 18 h; TGF-beta stimulated, 500 pg/mL final; Potency, µM (series often up to 46.1 µM), for the others: top-dose activity, negative = inhibition, actives largely listed as inhibitors; hit rate 1.2% among 410,000; AID 588855; further: on the % scale 0 is the no-effect control and ±100 the full control effect; nearly all actives have a fitted effect of over 65% in size
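Smad-responsive CAGA-GFP expression was quantified in HEPG2 cells exposed to compounds and 500 pg/mL final TGF-beta for 18 h at 37 degrees C; unstimulated wells defined full inhibition.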
HepG2 tox = HepG2 cytotoxicity, counter-screen for TGF-b inhibitors | hit rate 0.76% among 410,000 | AID 588856 | Potency, µM (series often up to 46.1 µM), for inactives: top-dose activity change, negative = cytotoxicity, most hits filed as cytotoxic | HepG2 CAGA-GFP viability, ATP luminescence, 18 h
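CellTiter-Glo luminescence gave cytotoxicity after 18 hours at 37 degrees C. The cells were HepG2 CAGA-GFP in 1% FBS DMEM, stimulated with 500 pg/mL TGF-beta after compound addition. %Activity was normalised to no-cell wells (complete cell-killing) and DMSO (no toxicity), and curves were fitted and classified.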
* = called active by the depositor; ? = inconclusive; · = no result shown. Sampled rows, rich in hits. Any-hit rate of the full collection: about 17%. The call rests on the fitted dose curve; in most records, active means well fitted curve in the direction sought with a large enough effect; inconclusive means small, poorly fitted or top-dose-only effect, or another doubt; inactive means no such curve, though single readings can be large; an effect the other way counts as inactive or inconclusive. Potency means the concentration at half of the fitted maximal effect.

SMILES	HT1080 IDH1KD tx	TDP1 cell CPT	HT1080-NT tox	TDP1 cell noCPT	TGFb SMAD3 inh	HepG2 tox
O=C(NCC(c1ccc(F)cc1)N1CCOCC1)c1ccc([N+](=O)[O-])o1 (configuration not stated)	?	20.6µM*	?	25.9µM*	?	-108.7%
COc1cc(CCC(=O)Nc2ncc(C)s2)cc(OC)c1OC	1.2%	4.4%	13.1%	-15.1%	0.8%	2.6%
Cc1ccccc1C(c1c(C)n(C)n(-c2ccccc2)c1=O)c1c(C)n(C)n(-c2ccccc2)c1=O	·	·	·	·	0.1%	1.5%
Cc1nn(Cc2ccccc2Cl)c2sc(C(=O)Nc3ccccc3N3CCOCC3)cc12	0.8%	10.3µM*	6.4%	?	15.1%	-4.0%
Cc1ccc(CN(C(=O)COc2ccc(Cl)c(C)c2)c2ccccn2)o1	·	?	·	14.6µM*	-24.3%	-28.4%
COc1cc(F)cc(-c2ccc3c(c2)c(-c2cccs2)c(-c2cc(OC)cc(OC)c2)n3C)c1	-4.4%	18.4µM*	-17.2%	23.1µM*	0.4%	4.7%
Cc1ccc(OCC(=O)N2N=C(c3ccncc3)CC2(O)C(F)(F)F)cc1C (configuration not stated)	-24.0%	?	?	20.6µM*	?	-30.3%
Cc1ccc2nc(/C(C#N)=C/c3ccccc3C(=O)O)[nH]c2c1	0.9%	24.2%	3.7%	3.0%	13.6%	-5.5%
CCc1cccc(C)c1NC(=O)COC(=O)CSCc1ccccc1	-1.4%	-3.0%	2.3%	4.2%	22.8%	9.0%
Cc1[nH]c2ccccc2c1CN1CCN(c2ccccn2)CC1	1.0%	2.31µM*	7.2%	5.17µM*	0.0%	-30.0%
CC(C)[C@H]1COCCS(=O)(=O)N1Cc1cccc(Cl)c1	8.1%	?	13.1%	11.2µM*	?	12.3%
CC1(Oc2ccc(-n3ccnc3)cc2)CCN(Cc2cccn2-c2nccs2)C1 (configuration not stated)	8.0%	29.1µM*	8.6%	18.4µM*	8.1%	-12.8%
Cc1cc2ncn(S(=O)(=O)c3ccc(F)cc3)c2cc1C	7.4%	-6.5%	12.6%	0.8%	-1.1%	9.6%
Cc1ccccc1Cn1c(=O)c2c(nc3n2CCCN3Cc2ccccc2)n(C)c1=O	-13.5%	20.6µM*	-7.3%	?	0.8%	-4.3%
COc1ccc(CN2C(=O)C(CC(=O)NCCc3ccccn3)CC(C(=O)N3CCCCCC3)=C2C)cc1 (configuration not stated)	-6.4%	8.0%	-12.3%	9.1%	·	·
O=C(Nc1cccc(O)c1)c1cc(-c2ccco2)on1	-2.3%	?	0.0%	14.6µM*	17.4%	4.3%
COc1cc2c(cc1OC)C(COc1ccccc1OC)N(C(=O)c1ccc(S(=O)(=O)N3CCCC3)cc1)CC2 (configuration not stated)	·	16.4µM*	·	?	-2.9%	-28.4%
CC(=O)N[C@@H](CCC(=O)O)C(=O)O	·	10.7%	·	-4.0%	·	·
COCCNC(=O)C1Cc2c(-c3ccc(NC(C)=O)cc3)ccnc2O1 (configuration not stated)	-24.5%	?	-28.5%	?	54.6%	3.3%
CCCn1c(COc2ccccc2)nc2ccccc21	-14.6%	?	-15.9%	?	-3.8%	-21.7%
COc1cc(-c2nnc(SCC(=O)N3CCCC3)o2)cc(OC)c1OC	9.1%	-9.2%	12.6%	-2.4%	-15.9%	-7.1%
Cc1cc[n+](C2=C([O-])c3ccccc3C(=O)/C2=N\S(=O)(=O)c2cccs2)cc1C	-2.3%	?	-3.3%	?	-24.9%	-12.0%
CC1(C(=O)NNC(=O)c2ccc([N+](=O)[O-])cc2)CC1(Br)Br (configuration not stated)	-9.2%	-11.1%	-2.2%	?	-3.2%	-24.1%
CCN(C(=O)COC(=O)CCC1CCCC1)c1c(N)n(Cc2ccccc2)c(=O)[nH]c1=O	5.3%	-23.4%	2.6%	-7.0%	-5.5%	-7.4%
CN(c1ccccc1)c1nc(N2CCCC2)nc(-n2ccnc2)n1	-28.9%	-26.1%	-13.9%	-21.3%	21.1%	-25.8%
SMILES	HT1080 IDH1KD tx	TDP1 cell CPT	HT1080-NT tox	TDP1 cell noCPT	TGFb SMAD3 inh	HepG2 tox
Cc1ccc(-n2c(=O)[nH]c3c(C(N)=O)nc(CC(C)C)nc32)cc1	-2.3%	-22.5%	-3.9%	-14.3%	-17.7%	-18.0%
COc1cc(N2C(=O)C=CC2=O)c(OC)cc1Cl	?	1.84µM*	18.4µM*	1.3µM*	11.2µM*	-91.2%
CCOC(=O)c1sc(NC(=O)CN2C(=O)NC3(CC(C)CC(C)(C)C3)C2=O)c(C(=O)OCC)c1C (configuration not stated)	6.1%	9.2µM*	9.8%	10.3µM*	0.6%	-10.7%
CCN1/C(=C/C=C/C=C/C=C/c2sc3ccccc3[n+]2CC)Sc2ccccc21	-16.2%	0.517µM*	-16.9%	0.231µM*	?	-16.0%
CCOC(=O)C1=C(c2ccccc2)NC(=O)NC1c1cc(OC)c(O)c([N+](=O)[O-])c1 (configuration not stated)	9.6%	-21.8%	9.7%	?	-4.3%	-14.4%
NS(=O)(=O)c1ccc(CCNC(=O)CN2CCN(Cc3cccc(C(F)(F)F)c3)CC2)cc1	-15.0%	23.1µM*	-5.4%	23.1µM*	?	-7.4%
CN1CCN(C(=O)C2CC(=O)N(c3ccc(Cl)cc3)C2)CC1 (configuration not stated)	1.0%	-1.1%	3.4%	-1.5%	-4.7%	3.1%
COc1ccc(OC)c(/C=N/NC(=O)CCc2ccc(O)c(O)c2)c1	-19.2%	20.6µM*	-18.3%	?	-22.8%	-6.8%
